Test results taken from PubChem BioAssay (EPA / NIEHS).
Records with an inconclusive call do not appear. The source made the active and inactive calls. How the source made its calls, unless noted: active means hit-call score of the fitted dose curve at least 0.9, where 1 is the maximum; inactive means score below 0.9.

Key:
[1] = read-out: E-selectin (Homo sapiens) (UniProt P16581); test: BSK_3C_Eselectin: BioMAP Diversity Plus: 3C Assay for Eselectin Biomarker Activity (AID 2283015); details: primary human endothelial cells (HUVEC); actives raise or lower the signal;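 further: cell surface E-selectin protein quantified by ELISA 24 h after dosing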
Procedure, shortened: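 E-selectin ELISA readout, fitted bidirectionally relative to DMSO, taken 24 h post-dosing in HUVEC cultures of the 3C system. Overt cytotoxicity tracked with sulforhodamine B staining of parallel wells.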

[2] = read-out: Interleukin-1 alpha (IL1a), IL1A (gene 3552); test: BSK_BE3C_IL1a: BioMAP Diversity Plus: BE3C Assay for Interleukin-1 alpha (IL1a) Biomarker Activity (AID 2283016); details: primary human bronchial epithelial cells; actives raise or lower the signal
Procedure, shortened: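 Human primary bronchial epithelial cells (BE3C system) were dosed with compound and IL-1a measured by ELISA 24 h later. Activity was fitted bidirectionally against DMSO baseline; cytotoxicity was tracked in parallel cultures by SRB total-protein staining.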

[3] = read-out: Monocyte Chemoattractant Protein-1 (MCP1), CCL2 (gene 6347); test: BSK_4H_MCP1: BioMAP Diversity Plus: 4H Assay for Monocyte Chemoattractant Protein-1 (MCP1) Biomarker Activity (AID 2283018); details: primary human endothelial cells (HUVEC); actives raise or lower the signal
Procedure, shortened: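 Human umbilical vein endothelial cells (4H system) dosed with chemical; MCP-1 measured by ELISA 24 h after dosing. Bidirectional curve fitting against DMSO negative control as baseline; parallel SRB total-protein staining tracks overt cytotoxicity.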

[4] = read-out: Human Leukocyte Antigen - DR isotype (HLADR), HLA-DRA (gene 3122); test: BSK_3C_HLADR: BioMAP Diversity Plus: 3C Assay for Human Leukocyte Antigen - DR isotype (HLADR) Biomarker Activity (AID 2283019); details: primary human endothelial cells (HUVEC); actives raise or lower the signal;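 further: ELISA of cell-surface HLA-DR on HUVEC 24 h after dosing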
Procedure, shortened: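 Bidirectional fitting against DMSO was applied to the HLA-DR ELISA signal from human umbilical vein endothelial cells, 24 h post-dose. Cytotoxicity came from parallel SRB total-protein staining; 3C proliferation was counted by SRB at 48 h.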

[5] = read-out: Interleukin-8 (IL8), CXCL8 (gene 3576); test: BSK_3C_IL8: BioMAP Diversity Plus: 3C Assay for Interleukin-8 (IL8) Biomarker Activity (AID 2283020); details: primary human endothelial cells (HUVEC); actives raise or lower the signal
Procedure, shortened: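 Primary human umbilical vein endothelial cells (3C system) were exposed to test chemical for 24 h, then IL-8 was quantified by ELISA. Responses were fitted bidirectionally against DMSO vehicle as baseline.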

[6] = read-out: Monokine induced gamma interferon (MIG), CXCL9 (gene 4283); test: BSK_3C_MIG: BioMAP Diversity Plus: 3C Assay for Monokine induced gamma interferon (MIG) Biomarker Activity (AID 2283021); details: primary human endothelial cells (HUVEC); actives raise or lower the signal
Procedure, shortened: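 Primary human umbilical vein endothelial cells in the 3C system were exposed to chemical for 24 h, after which MIG was quantified by ELISA. Activity was fitted bidirectionally against DMSO as negative control and baseline.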

[7] = target: human Vitamin D Receptor (VDR), VDR (gene 7421) (UniProt P11473); test: ATG_VDR_TRANS: Attagene TRANS-FACTORIAL HepG2 Assay for human Vitamin D Receptor (VDR) (AID 2283022; active means hit-call score of the fitted dose curve at least 0.9, where 1 is the maximum)
Procedure, shortened: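 Transactivation by an exogenous VDR-Gal4 chimera in transiently transfected HepG2 cells was measured as reporter transcript level 24 hours after chemical treatment. RT-PCR products were analysed by capillary electrophoresis and fitted in the positive direction relative to DMSO.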

[8] = BSK_3C_SRB: Viability Assessment in the BioMAP Diversity Plus: 3C Assay (AID 2283023); details: primary human endothelial cells (HUVEC);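 further: fitted both ways against DMSO so a hit may be signal rise or drop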
Procedure, shortened: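 Cytotoxicity readout in parallel HUVEC 3C cultures: after 24 h compound exposure, cells fixed with 10% TCA, stained with 0.1% SRB and read at 560 nm. Gain or loss relative to DMSO fitted.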

[9] = read-out: Matrix Metallopeptidase 1 (MMP1), MMP1 (gene 4312); test: BSK_BE3C_MMP1: BioMAP Diversity Plus: BE3C Assay for Matrix Metallopeptidase 1 (MMP1) Biomarker Activity (AID 2283024); details: primary human bronchial epithelial cells; actives raise or lower the signal
Procedure, shortened: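 Primary human bronchial epithelial cells were dosed with test chemicals, and MMP1 levels were measured by ELISA 24 h later. Data were fitted bidirectionally against DMSO as the negative control and activity baseline.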

[10] = BSK_3C_Vis: BioMAP Diversity Plus: 3C Assay for Morphology Visualization (AID 2283025); details: primary human endothelial cells (HUVEC);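 further: fitted both ways so gain or loss versus DMSO counts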
Procedure, shortened: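 Human umbilical vein endothelial cells in the 3C system were imaged by light microscopy 24 h after chemical dosing to record cell morphology. Activity was fitted bidirectionally against DMSO as negative control and baseline; the endpoint serves as a background control.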

[11] = read-out: Pselectin, SELP (gene 6403); test: BSK_4H_Pselectin: BioMAP Diversity Plus: 4H Assay for Pselectin Biomarker Activity (AID 2283026); details: primary human endothelial cells (HUVEC); actives raise or lower the signal
Procedure, shortened: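 Primary human umbilical vein endothelial cells were exposed to test chemical for 24 h, then cell-surface P-selectin was quantified by ELISA. Activity was fitted bidirectionally against DMSO as negative control and baseline.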

[12] = BSK_4H_SRB: Viability Assessment in the BioMAP Diversity Plus: 4H Assay (AID 2283027); details: primary human endothelial cells (HUVEC);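 further: cells exposed to compound for 24 h before staining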
Procedure, shortened: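 Human umbilical vein endothelial cells were dosed with chemical and, after 24 h, fixed with 10% TCA, stained with 0.1% sulforhodamine B, and read at 560 nm to give total protein as a cytotoxicity measure. Bidirectional fitting relative to DMSO control.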

[13] = BSK_BE3C_SRB: Viability Assessment in the BioMAP Diversity Plus: BE3C Assay (AID 2283028); details: primary human bronchial epithelial cells
Procedure, shortened: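 Cytotoxicity read-out: SRB (0.1%) staining of TCA-fixed (10%) human lung bronchial epithelial cells, absorbance 560 nm, 24 h post-dosing. Curves fitted both directions relative to DMSO.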

[14] = read-out: Thrombomodulin, THBD (gene 7056); test: BSK_3C_Thrombomodulin: BioMAP Diversity Plus: 3C Assay for Thrombomodulin Biomarker Activity (AID 2283029); details: primary human endothelial cells (HUVEC); actives raise or lower the signal
Procedure, shortened: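 Primary human umbilical vein endothelial cells (3C system) were exposed to chemical for 24 h, then thrombomodulin levels were measured by ELISA. Activity was fitted bidirectionally against the DMSO negative control as baseline.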

[15] = read-out: Monocyte Chemoattractant Protein-1 (MCP1), CCL2 (gene 6347); test: BSK_3C_MCP1: BioMAP Diversity Plus: 3C Assay for Monocyte Chemoattractant Protein-1 (MCP1) Biomarker Activity (AID 2283017); details: primary human endothelial cells (HUVEC); actives raise or lower the signal
Procedure, shortened: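 MCP-1 was measured by ELISA 24 h after dosing in primary HUVEC 3C cultures and fitted in both directions relative to DMSO; cytotoxicity was checked by SRB total-protein staining in parallel wells.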

[16] = target: human Thyroid Receptor alpha (THRa1), THRA (gene 7067) (UniProt P10827); test: ATG_THRa1_TRANS: Attagene TRANS-FACTORIAL HepG2 Assay for human Thyroid Receptor alpha (THRa1) (AID 2283014; active means hit-call score of the fitted dose curve at least 0.9, where 1 is the maximum)
Procedure, shortened: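 Transcripts from GAL4-UAS-driven reporters, measured after 24 h compound exposure by RT-PCR plus capillary electrophoresis of 6-FAM-labeled fragments, were fitted for gain of signal relative to DMSO. Cells: transiently transfected HepG2 expressing NR-Gal4 chimeras.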

[17] = target: Retinoic acid receptor RXR-alpha (Homo sapiens) (UniProt P19793); test: ATG_RXRa_TRANS: Attagene TRANS-FACTORIAL HepG2 Assay for human Retinoid X Receptor alpha (RXRa) (AID 2283012; active means hit-call score of the fitted dose curve at least 0.9, where 1 is the maximum)
Procedure, shortened: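 HepG2 cells transiently transfected with multiplexed GAL4-UAS reporter units and chimeric NR-GAL4 fusions, dosed 24 h. Reporter mRNA measured by RT-PCR, FAM labelling, HpaI digestion and capillary electrophoresis; gain-of-signal fitted relative to DMSO baseline.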

Measured: outcome

E-selectin (Homo sapiens), sequence (P16581 whole entry, looked up): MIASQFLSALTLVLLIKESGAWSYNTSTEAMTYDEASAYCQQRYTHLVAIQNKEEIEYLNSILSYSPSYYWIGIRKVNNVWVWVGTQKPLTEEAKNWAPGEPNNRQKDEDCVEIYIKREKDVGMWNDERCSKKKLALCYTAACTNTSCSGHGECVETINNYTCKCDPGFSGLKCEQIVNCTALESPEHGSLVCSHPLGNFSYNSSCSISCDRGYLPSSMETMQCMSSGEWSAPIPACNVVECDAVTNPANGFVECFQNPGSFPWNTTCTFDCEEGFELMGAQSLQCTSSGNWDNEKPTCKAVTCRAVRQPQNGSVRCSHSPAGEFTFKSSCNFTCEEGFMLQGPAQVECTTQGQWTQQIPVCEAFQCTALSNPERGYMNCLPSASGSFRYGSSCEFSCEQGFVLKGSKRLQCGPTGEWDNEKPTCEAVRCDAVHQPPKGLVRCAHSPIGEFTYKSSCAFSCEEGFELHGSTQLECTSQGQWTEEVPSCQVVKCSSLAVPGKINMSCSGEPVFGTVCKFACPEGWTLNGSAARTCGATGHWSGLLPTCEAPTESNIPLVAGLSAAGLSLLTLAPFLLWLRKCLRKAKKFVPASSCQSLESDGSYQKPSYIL
human Vitamin D Receptor (VDR), VDR (gene 7421), sequence (P11473 whole entry, looked up, the tested form may be a part): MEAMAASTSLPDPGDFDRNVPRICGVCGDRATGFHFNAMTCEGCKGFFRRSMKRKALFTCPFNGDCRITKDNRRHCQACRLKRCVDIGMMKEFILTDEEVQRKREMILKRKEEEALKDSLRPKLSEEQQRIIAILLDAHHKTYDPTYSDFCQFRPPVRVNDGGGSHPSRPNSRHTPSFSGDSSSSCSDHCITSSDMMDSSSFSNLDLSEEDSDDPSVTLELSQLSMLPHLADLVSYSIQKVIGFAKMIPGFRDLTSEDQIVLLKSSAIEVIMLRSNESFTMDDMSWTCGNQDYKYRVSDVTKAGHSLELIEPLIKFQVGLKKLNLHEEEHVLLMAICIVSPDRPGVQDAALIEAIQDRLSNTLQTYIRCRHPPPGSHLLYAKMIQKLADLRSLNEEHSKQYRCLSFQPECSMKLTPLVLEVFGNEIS
Retinoic acid receptor RXR-alpha (Homo sapiens), sequence (P19793 whole entry, looked up, the tested form may be a part): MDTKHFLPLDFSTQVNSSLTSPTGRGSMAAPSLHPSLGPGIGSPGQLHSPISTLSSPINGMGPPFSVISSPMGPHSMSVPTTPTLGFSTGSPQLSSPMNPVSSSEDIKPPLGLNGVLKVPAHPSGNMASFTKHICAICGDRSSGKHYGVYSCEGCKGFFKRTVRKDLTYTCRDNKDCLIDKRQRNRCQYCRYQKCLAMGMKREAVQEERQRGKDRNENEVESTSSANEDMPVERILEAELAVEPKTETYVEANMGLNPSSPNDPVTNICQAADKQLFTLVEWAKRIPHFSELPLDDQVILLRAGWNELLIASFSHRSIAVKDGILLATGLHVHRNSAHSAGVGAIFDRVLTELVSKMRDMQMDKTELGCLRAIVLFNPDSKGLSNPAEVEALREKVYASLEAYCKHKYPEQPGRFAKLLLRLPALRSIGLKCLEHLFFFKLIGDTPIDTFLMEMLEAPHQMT
human Thyroid Receptor alpha (THRa1), THRA (gene 7067), sequence (P10827 whole entry, looked up, the tested form may be a part): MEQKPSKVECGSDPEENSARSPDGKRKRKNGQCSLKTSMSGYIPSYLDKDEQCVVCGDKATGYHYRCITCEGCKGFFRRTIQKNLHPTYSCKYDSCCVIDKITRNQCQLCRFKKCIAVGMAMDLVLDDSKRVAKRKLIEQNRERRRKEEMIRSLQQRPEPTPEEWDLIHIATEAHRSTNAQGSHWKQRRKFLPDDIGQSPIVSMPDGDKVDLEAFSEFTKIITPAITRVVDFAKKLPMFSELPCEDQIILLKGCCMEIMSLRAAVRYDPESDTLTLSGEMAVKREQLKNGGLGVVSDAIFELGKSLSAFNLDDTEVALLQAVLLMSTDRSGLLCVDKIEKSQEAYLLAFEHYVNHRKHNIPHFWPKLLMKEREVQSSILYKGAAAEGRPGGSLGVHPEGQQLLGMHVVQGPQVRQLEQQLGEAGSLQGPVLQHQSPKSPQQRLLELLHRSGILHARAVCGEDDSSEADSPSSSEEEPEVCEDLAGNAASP

O=P1(N(CCCl)CCCl)NCCCO1 (stereo not drawn)
inactive: [1] | [2] | [3] | [4] | [5] | [6] | [7] | [8] | [9] | [10] | [11] | [12] | [13] | [14]

CCC1(c2ccccc2)C(=O)N=C(O)NC1=O (stereo not drawn)
inactive: [1] | [2] | [15] | [3] | [4] | [5] | [6] | [7] | [8] | [9] | [10] | [11] | [12] | [13] | [14]

O=NN1CCCC1
inactive: [16]

[N-]=[N+]=[N-]
inactive: [1] | [2] | [3] | [4] | [5] | [6] | [8] | [9] | [10] | [12] | [13] | [14]

CCOc1ccc(C(C)(C)COCc2cccc(Oc3ccccc3)c2)cc1
inactive: [17] | [1] | [2] | [15] | [3] | [4] | [5] | [6] | [7] | [8] | [9] | [10] | [11] | [12] | [13] | [14]

COP(=O)(CCC(=O)NCO)OC
inactive: [17] | [1] | [2] | [15] | [3] | [4] | [5] | [6] | [8] | [9] | [11] | [12] | [13] | [14]

CCOC(=O)c1ccccc1C(=O)OCC
inactive: [1] | [2] | [3] | [4] | [5] | [6] | [7] | [8] | [9] | [10] | [12] | [13] | [14]

CC(Cc1ccc(OCC(=O)O)cc1)NCC(O)c1csc(C(F)(F)F)n1 (stereo not drawn)
inactive: [1] | [2] | [3] | [4] | [5] | [6] | [8] | [9] | [10] | [11] | [12] | [13] | [14]
